Reference: PubChem BioAssay AID2071 (Sanford-Burnham Center for Chemical Genomics, 2009)
About 1,700 (0.61%) of roughly 280,000 compounds were called active. Rule as the data show it: active = inhibition mostly above about 24% (no sharp cut-off); inactive = mostly below about 32%. Only a selection was taken, and actives are over-represented in it overall.

Test: NALP1 inflammasome inhibitors in reconstituted yeast, colorimetric, S. cerevisiae, triplicate retest (AID 2071)
Settings: S. cerevisiae NALP1/ASC/caspase-1 growth, X-gal OD620, 72 h, stronger effect = higher value

CCCCCCCCCCCCn1ccc(=N)cc1
inhibition (at 10 µM unless noted): 92.4% (active)

O=C(N/N=C/c1c(O)n(C2CC2)c(=S)[nH]c1=O)c1ccccc1
inhibition (at 10 µM unless noted): -16.2% (inactive)

COc1ccc(CNCCc2c[nH]c3ccccc23)cc1OC
inhibition (at 10 µM unless noted): -6% (inactive)

CCN1CCN(Cc2cc(OC)c3c(c2)OCO3)CC1
inhibition (at 10 µM unless noted): -2.2% (inactive)

CN1CCN(C(=O)COc2ccc(C(C)(C)C)cc2Br)CC1
inhibition (at 10 µM unless noted): 8.8% (inactive)

CC(C)(C)c1ccc(OC(=O)N2CCCCC2)cc1
inhibition (at 10 µM unless noted): 41% (active)

O=C(Nc1cccc(OC(=O)N2CCCCC2)c1)N1CCOCC1
inhibition (at 10 µM unless noted): -35.9% (inactive)

Cc1ccc(S(=O)(=O)N(C)c2ccc(C(=O)NCC3(N(C)C)CCCCC3)cc2)cc1
inhibition (at 10 µM unless noted): 9.8% (inactive)

COc1ccc(CNCCc2ccc3c(c2)OCO3)c(OC)c1OC
inhibition (at 10 µM unless noted): 30.6% (inactive)

CC(C)c1ccc(OCC(=O)N2CCCN(C)CC2)cc1
inhibition (at 10 µM unless noted): 3.6% (inactive)

C=CCN1C(=O)NC(=O)/C(=C/c2ccc(OCC(=O)Nc3ccc(C)cc3)cc2)C1=O
inhibition (at 10 µM unless noted): 25% (inactive)

CCN1CCN(c2nc3c(c(=O)[nH]2)CCC3)CC1
inhibition (at 10 µM unless noted): 25.1% (inactive)

CN(C)/C=C(\C=[N+](C)C)c1[nH]ncc1[N+](=O)[O-]
inhibition (at 10 µM unless noted): 35.3% (active)

CCN(CC)C(=O)c1ccc(NC(=O)c2sccc2-c2ccccc2)cc1
inhibition (at 10 µM unless noted): 1% (inactive)

O=C(N/N=C/c1c(O)n(C2CC2)c(=S)[nH]c1=O)c1ccccc1Cl
inhibition (at 10 µM unless noted): 3.2% (inactive)

Clc1ccc2nc3c(c(-c4ccccc4)c2c1)CNCC3
inhibition (at 10 µM): 45% (active) | inhibition (triplicate retest, at 20 µM): 66.3%

COc1ccc2[nH]c3c(c2c1)CCN[C@H]3C
inhibition (at 10 µM unless noted): 14.7% (inactive)

COc1ccc(N=Cc2c(O)n(C)c(=O)[nH]c2=O)cc1
inhibition (at 10 µM unless noted): 12.7% (inactive)

CN(c1ccccc1)c1ccc([N+](=O)[O-])c2nonc12
inhibition (at 10 µM unless noted): -7.2% (inactive)

Cc1nc2ccccc2c(=O)n1-c1ccc(Cl)cc1Cl
inhibition (at 10 µM unless noted): 11.2% (inactive)
